The list is not random: actives were taken first. Their share in the collection is about 32%.
CYP2C19 inhib – blockers of cytochrome P450 2C19 activity – biochemical, luminescence, ADME assay, primary screen | P33261 | CYP2C19 Supersomes, luciferin-H EGE luminescence, 30 min | inhibition, % at 5 µM | 21% of 96,000 active;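 active = CYP2C19 inhibition above a set limit at 5 µM in the primary screen, cut at about 50% in these data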;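 note: plate controls were negative control wells for no effect and 2.5 mM tranylcypromine positive control for full effect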
Target sequence (P33261 whole entry, looked up): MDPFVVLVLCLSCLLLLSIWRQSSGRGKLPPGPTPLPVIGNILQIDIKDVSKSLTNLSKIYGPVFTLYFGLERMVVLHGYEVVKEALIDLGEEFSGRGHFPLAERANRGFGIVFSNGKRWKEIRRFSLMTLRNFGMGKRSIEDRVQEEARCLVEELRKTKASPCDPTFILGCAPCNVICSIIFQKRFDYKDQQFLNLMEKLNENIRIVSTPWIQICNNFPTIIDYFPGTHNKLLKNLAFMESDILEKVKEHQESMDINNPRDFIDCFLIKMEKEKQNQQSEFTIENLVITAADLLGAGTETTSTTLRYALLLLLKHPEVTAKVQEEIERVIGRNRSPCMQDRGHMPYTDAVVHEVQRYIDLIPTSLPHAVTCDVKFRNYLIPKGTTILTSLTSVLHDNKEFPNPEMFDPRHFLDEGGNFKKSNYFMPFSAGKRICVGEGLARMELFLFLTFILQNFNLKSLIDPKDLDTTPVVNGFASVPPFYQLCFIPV
CYP2C9 inhib – blockers of cytochrome P450 2C9 activity – biochemical, luminescence, ADME assay, primary screen. P11712. CYP2C9 Supersomes, luciferin-H conversion. inhibition, % at 5 µM. 20% of 96,000 active;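 active = blocking of liver enzyme CYP2C9 beyond about 50% at 5 µM, limit read from the data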
PostGolgi yeast – phenotypic screen on post-Golgi transport, primary screen | 0.9% of 98,000 active | inhibition, % at 10 µM | post-Golgi transport phenotypic cell assay;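 note: yeast cells grown in 1536-well plates; yeast grown about 18 h at 30C before absorbance read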
PostGolgi ctrl – growth inhibition of yeast control strain, primary screen, counter-screen for post-Golgi transport modulator project; AID 738, 2007; efflux-deficient yeast background strain, growth absorbance A615, 16 h; 5% of 98,000 active; inhibition, % at 10 µM
CYP2C19 activ – human CYP2C19 activators, primary screen, biochemical, luminescence | Cytochrome P450 2C19 (Homo sapiens), P33261 | recombinant CYP2C19, luciferin-H EGE luminescence; active compounds read high; 0 = fully inhibited enzyme, 1 = untreated enzyme | activation factor at 5 µM | 96,000 tested, under 10 active | AID 1025, 2008;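 active = activation factor of at least 2 at 5 µM in the primary screen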;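 note: 0 = wells with 2.5 mM tranylcypromine and 1 = vehicle-only wells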
CYP2C9 act – human CYP2C9 activators, primary screen, biochemical, luminescence; Cytochrome P450 2C9 (Homo sapiens), P11712; AID 1024, 2008; recombinant CYP2C9, luciferin-H conversion; active compounds read high; factor 1 = untreated enzyme, 0 = blocked; 1.4% of 96,000 active; activation factor at 5 µM;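 active = activation factor of 2 or more for CYP2C9 at a 5 µM dose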;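 note: 0 = sulfaphenazole-blocked wells and 1 = vehicle-only wells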
Numbers without * were called inactive; nt = not tested or not shown. Cut-off read from the data, not from the text of the source, unless noted: active = inhibition above about 30%; inactive = the rest.

SMILES	CYP2C19 inhib	CYP2C9 inhib	PostGolgi yeast	PostGolgi ctrl	CYP2C19 activ	CYP2C9 act
COc1cc(OC)cc(C(=O)NC(=S)Nc2ccc3c4c(cccc24)CC3)c1	-9.9	6.0	12.7	4.8	1.1	0.9
O=C(NCc1ccco1)C(c1cccnc1)N(C(=O)Cn1nnc2ccccc21)c1ccccc1 (stereo not given)	51.2*	30.5	6.3	-1.9	0.5	0.7
COc1ccc(C2C(C#N)=C(/N=C/N3CCN(C)CC3)OC3=C2C(=O)CC(C)(C)C3)cc1OC (stereo not given)	31.0	33.3	-1.4	-0.8	0.7	0.7
Cc1ccc2cc3cc(C(=O)NCCCN4CCc5ccccc5C4)oc3nc2c1	64.0*	13.2	16.2	13.2	0.4	0.9
Clc1cccc(-c2ccc(/C=N/n3cnnc3)o2)c1	50.6*	24.8	-1.1	-2.2	0.5	0.8
CCOc1ccc(/C=N/O)cc1	55.4*	14.4	15.9	2.5	0.4	0.9
CCC(=O)NC(=S)Nc1cccc(C(C)=O)c1	9.9	14.9	-3.6	1.2	0.9	0.9
Cc1ccc(C2C3=C(CC(C)(C)CC3=O)Nc3[nH]c(=S)[nH]c(=O)c32)cc1 (stereo not given)	39.7	69.7*	23.8	7.1	0.6	0.3
C=CCn1cc(C(=O)OC)c(=O)c2cc(S(=O)(=O)N(CC)CC)ccc21	3.7	1.0	-9.3	3.9	1	1
CCOC(=O)CSCC(=O)Nc1ccc(S(=O)(=O)N2CCCCC2)cc1	76.9*	88.0*	-16.4	7.6	0.2	0.1
CC(=O)c1cccc(NC(=O)C2CCN(S(=O)(=O)c3ccccc3)CC2)c1	67.5*	8.5	-4.3	33.5*	0.3	0.9
CCS(=O)(=O)NCc1ccc2c(c1)cc(C)n2C	54.2*	59.9*	-3.0	6.5	0.5	0.4
Cc1nn(C)c(C)c1S(=O)(=O)NC1CCCc2ccccc21 (stereo not given)	24.7	-64.2	10.3	-3.5	0.8	1.6
Cc1ccc(S(=O)(=O)N(C)CC(=O)N2CCCc3ccccc32)cc1	29.5	-172.4	-1.5	8.4	0.7	2.7*
CCOc1ccccc1NC(=O)C1CCCN(C(=O)NCc2ccccc2)C1 (stereo not given)	50.8*	-77.8	-2.9	5.0	0.5	1.8
O=C(OCC(=O)c1ccc[nH]1)c1ccc(S(=O)(=O)N2CCCCCC2)cc1	3.9	28.0	-1.9	11.7	1	0.7
O=S1(=O)NC(=NCc2ccccc2)c2ccccc21	59.8*	5.3	19.0	9.2	0.4	0.9
Cc1ccc(C(=O)Nc2cc3c(cc2Cl)OCCCO3)cc1	nt	nt	1.3	-4.3	nt	nt
Cc1cccc(NC(=S)N/N=C/c2ccc([N+](=O)[O-])s2)c1	-5.5	9.6	43.6*	96.0*	1.1	0.9
CCc1cc2c(=O)c(Oc3ccccc3)c(C)oc2cc1O	5.0	-88.4	-4.2	7.0	0.9	1.9
O=C(CCC1CCCCC1)Nc1c2c(nn1-c1ccc(F)cc1)CS(=O)C2 (stereo not given)	97.5*	21.7	-4.2	19.9	0	0.8
Cc1cc2ccccc2cc1CN1CCOCC1	58.0*	-1.0	-1.0	-1.1	0.4	1
Cc1ccc(-c2cc(C(=O)N/N=C\c3cnn(C)c3C)c3ccccc3n2)cc1C	87.4*	98.8*	-3.0	17.1	0.1	0
CN(Cc1ccccc1)Cc1nc2c([nH]1)c(=O)n(C)c(=O)n2C	nt	nt	-2.5	-4.5	nt	nt
COc1ccccc1N1CCN(C(=O)C2CCN(S(=O)(=O)c3ccc(F)cc3)CC2)CC1	0.0	5.0	nt	nt	1	0.9
SMILES	CYP2C19 inhib	CYP2C9 inhib	PostGolgi yeast	PostGolgi ctrl	CYP2C19 activ	CYP2C9 act
COc1cccc(CNC(=O)Cn2cc3c(n2)CCCC3)c1	70.1*	-22.4	-9.9	-3.9	0.3	1.2
O=C(c1cc(-c2cccs2)nc2ccccc12)N1CCN(S(=O)(=O)c2cccc(F)c2)CC1	-0.2	69.4*	-2.6	28.7	1	0.3
CNC(=O)Nc1cccc(NC(=O)NC)n1	-1.0	1.2	3.4	0.1	1	1
Cc1ccc(C(=O)C2OC(=O)C(C)(C)C(=O)C2(C)C)cc1 (stereo not given)	34.3	-2.2	-4.8	6.6	0.7	1
O=C(Nc1ccc(S(=O)(=O)NCc2ccco2)cc1)c1ccncc1	93.5*	97.5*	-5.1	21.1	0.1	0
CCCCn1c(SCC(=O)NCc2ccco2)nnc1-c1ccoc1C	-4.7	2.4	-9.5	-1.1	1	1
Cn1cc(SCC(=O)Nc2ccc3c(c2)OCO3)c2ccccc21	100.4*	65.1*	-10.0	-4.8	0	0.3
Cc1oc2c(c1C(=O)Nc1cccc(C(=O)O)c1)CCCC2	-5.7	17.5	12.8	7.8	1.1	0.8
CCOc1ccccc1Nc1nc(-c2sc(NC(=O)c3ccc([N+](=O)[O-])cc3)nc2C)cs1	40.8	34.3	-1.0	2.9	0.6	0.7
CCOC(=O)Nc1ccc2c(c1)OCO2	21.5	10.4	-1.1	-1.0	0.8	0.9
CN(CC(=O)NC1CCCCC1)S(=O)(=O)c1ccc(Cl)cc1	6.2	3.9	-4.9	8.3	0.9	1
Cc1cccc(N(C)C(=O)c2cc3cc4ccc(C)cc4nc3o2)c1	70.1*	24.2	1.3	10.7	0.3	0.8
CCOC(=O)c1c(N)nn(C(=O)CC)c1-c1ccccc1	nt	nt	0.5	7.9	nt	nt
CN1/C(=C\C(=O)c2cccs2)Sc2ccccc21	19.7	-2.0	24.3	3.4	0.8	1
O=C(CN1C(=O)C2CC=CCC2C1=O)OCCN1C(=O)c2ccccc2C1=O (stereo not given)	12.4	10.9	-4.2	-2.9	0.9	0.9
COc1cc2c(=O)n(CCCN3CCOCC3)c(=S)[nH]c2c(OC)c1OC	0.9	5.6	-10.0	-2.2	1	0.9
Cc1cccn2c(=O)c3cc(C#N)c(=NC(=O)c4ccncc4)n(CCCOC(C)C)c3nc12	93.7*	87.2*	6.8	3.9	0.1	0.1
O=C(NCCc1ccncc1)c1ccccc1F	80.7*	57.1*	10.2	11.4	0.2	0.4
Cc1cccc(NC(=O)Cn2c(=O)n(Cc3ccco3)c(=N)c3c4c(sc32)COC(C)(C)C4)c1	58.7*	60.6*	23.7	-6.9	0.4	0.4
CN(C)S(=O)(=O)c1cccc(C(=O)OCC(=O)Nc2ccccc2OC(F)F)c1	7.1	5.9	-2.3	5.7	0.9	0.9
O=C(Cc1ccccn1)Nc1ccccc1	0.4	-16.4	6.7	-10.3	1	1.2
Cc1sc2c(c1C)c(=O)nc1n2Cc2ccccc2-1	-2.7	-33.8	13.5	0.6	1	1.3
CCOC(=O)c1c(-c2ccccc2)nnn1-c1nc(OC)nc(N2CCOCC2)n1	19.3	25.8	4.8	-10.1	0.8	0.7
